According to ChEMBL document CHEMBL1157539, “Thousands of chemical starting points for antimalarial lead identification” (Nature, 2010):

Legend:
Assay type in all cases: functional
[1] = system: Plasmodium falciparum; test: GSK_TCMDC: Inhibition of Plasmodium falciparum 3D7 in whole red blood cells, using parasite LDH activity as an index of growth. Test compounds present at 2uM
[2] = system: Plasmodium falciparum; test: GSK_TCMDC: Inhibition of Plasmodium falciparum Dd2 in whole red blood cells, using parasite LDH activity as an index of growth. Test compounds present at 2uM
[3] = system: HepG2; test: GSK_TCMDC: Percent inhibition of human HepG2 cell line. Test compounds present at 10uM.

| SMILES | Inhibition [1] | Inhibition [2] | Inhibition [3] |
| --- | --- | --- | --- |
| Cc1ccc(N2C(=O)C3C(C2=O)C2(c4ccccc4)C(=O)C3(c3ccccc3)C(c3ccccc3)=C2c2ccccc2)c(C)c1 (configuration not stated) | 96% | 96% | 3% |
| CCCCCN1CCCC1CNS(=O)(=O)c1ccc(C(=O)Nc2cccc(C(F)(F)F)c2)cc1.O=C(O)C(F)(F)F (configuration not stated) | 95% | 0% | 16% |
| Cc1ccccc1C1CCN(C2CCC(NC(=O)/C=C/c3cc(C(F)(F)F)ccc3F)CC2)CC1 (configuration not stated) | 100% | 45% | 56% |
| COc1ccc2c(N/N=C/c3ccccc3[N+](=O)[O-])cc(C)nc2c1 | 100% | 100% | 14% |
| COc1ccc(CC2(c3ccc(F)cc3)N=C(N)N(CCCc3cccnc3)C2=O)cc1.O=C(O)C(F)(F)F (configuration not stated) | 98% | 97% | 12% |
| CON=Cc1ccn(-c2ccc(O)c3c2C[C@H]2C[C@H]4[C@H](N(C)C)C(O)=C(C(N)=O)C(=O)[C@@]4(O)C(O)=C2C3=O)c1.O=S(=O)(O)O | 96% | 70% | 3% |
| N[C@@H](Cc1cc(I)c(Oc2ccc(O)c(Cl)c2)c(I)c1)C(=O)O | 96% | 0% | 0% |
| Cc1ccc(F)c(C(=O)Nc2cccc(-c3nn4ccccc4c3-c3ccnc(Nc4cccc(F)c4)n3)c2)c1F | 98% | 60% | 35% |
| CN1CCN(CCCNCc2ccccc2-c2cccc(CNCc3ccc4c(c3)OCO4)c2)CC1.O=C(O)C(F)(F)F | 100% | 7% | 34% |
